# Source: PubChem BioAssay AID686960 (The Scripps Research Institute Molecular Screening Center, 2013)
# This is one part of the list. A number with no mark means an inactive call. Calls of active or inactive are those of the source. No stated cut-off is given here; in the data, active means IC50 below about 10 µM; inactive means the rest.
# Assay: inhibitors of DNA CAG/GTC TO-PRO-1 complex, dose response, counter-screen for rCAG RNA repeat binder project, biochemical, fluorescence, TO-PRO-1 dye (AID 686960)
# Details: DNA CAG/GTC duplex TO-PRO-1 dye displacement fluorescence
row,Compound,IC50
1,CC1(C(=O)NS(=O)(=O)c2ccc3ccccc3c2)CCN1C(=O)C1(c2ccc(Cl)cc2)CCC1 (stereo unspecified),21.2 µM
2,O=C(O)c1ccc(NN=CC2=C(N3CCOCC3)/C(=C/c3ccccc3)CC2)cc1,11 µM
3,CO/N=C(\C(=O)N[C@@H]1C(=O)N2C(C(=O)O)=C(COC(C)=O)CS[C@H]12)c1csc(N)n1 (stereo in doubt),9.89 µM (active)
4,O=C(Cc1ccccc1)Nc1ccc(C(=O)Nc2ccccc2C(=O)O)cc1,> 29.9 µM
5,COc1ccc(Cc2nnc(SCC(=O)Nc3ccc(C)c(Cl)c3)[nH]c2=O)cc1,24.2 µM
6,CC(C)(C)C1C/C(=C/c2ccco2)C(=O)/C(=C/c2ccco2)C1 (stereo unspecified),> 29.9 µM
7,CC(C)c1ccc(CC(=O)N2CCC2(C)C(=O)NS(=O)(=O)c2ccc(C(C)(C)C)cc2)cc1 (stereo unspecified),> 29.9 µM
8,Cc1noc(NS(=O)(=O)c2ccc(NC(=O)c3oc4ccc(F)cc4c3C)cc2)c1C,16.5 µM
9,Cc1ccc(S(=O)(=O)N2[C@@H](c3ccc(Br)cc3)C(C(=O)O)=C[C@H]2CC2CCCC2)cc1,11.6 µM
10,Cc1ccc(C(C)C)c(OCCSc2nc3ccccc3n2CC(=O)O)c1,> 29.9 µM
11,COc1ccc(C(=O)Nc2cccc(/C=C(/CCC(=O)O)c3nc4ccccc4s3)c2)cc1,14.2 µM
